Holding throughout (test): NCI-60 one-dose screen, 48 h (100 = growth as untreated, 0 = no growth, -100 = all killed)
Holding throughout (settings): 10 µM unless noted

The test system of assay [1] is NCI-H23 lung.
The subject of assay [2] is NCI-H322M lung.
The test system of assay [3] is HOP-62 NSCLC.
Assay [4] deals with NCI-H460 lung.
In assay [5] the test system is HOP-92 NSCLC.
For assay [6], the system named is NCI-H522 lung.
The test system of assay [7] is A549/ATCC NSCLC.
For assay [8], the system named is 786-0 renal.
Assay [9] concerns COLO 205 colon.
For assay [10], the system named is DU-145 prostate.
Assay [11] relates to K-562 leukemia.
Assay [12] has as its system MALME-3M melanoma.
In assay [13] the test system is MDA-MB-231 breast.
Assay [14] concerns RXF 393 renal.
The test system of assay [15] is SF-268 CNS.
In assay [16] the test system is SF-295 CNS.
Assay [17] has as its system SF-539 CNS.
The subject of assay [18] is UACC-257 melanoma.
In assay [19] the test system is M14 melanoma.
In assay [20] the test system is HCT-15 colon.

This is part of a sample that, as a whole, favours compounds with a hit. Of some 83,000 tested, about 20% had one in any assay.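 Percent growth is the endpoint: 0 to 100 indicates growth inhibition (40 means 60% inhibition), 0 means no net growth, and negative values indicate cell death.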 Unmarked numbers belong to inactive results. Calls of active or inactive are those of the source. How the source made its calls: active means growth percent below 10; inactive means the rest.

For 8 compounds, growth results are on record in PubChem BioAssay (NCI).

As to `FC(F)(F)c1cccc(CNC2CCN(CCc3ccccc3)CC2)c1`, the growth is 71.6% in [1]; 84% in [2]; 91.1% in assay [3]; 59.8% in assay [4]; 15.7% in assay [5]; 86.7% in assay [6]. In addition, the growth in [7] is 77.5%; in assay [8], 78.6%; in assay [9], 76.2%; in [10], 59.1%; in assay [11] it was 30.1%; in assay [12], 74.8%. For the same compound, the growth is 66.5% in assay [13]; 84.1% in assay [14]; 74.7% in [15]; 81.7% in assay [16]; 93.5% in assay [17]; 87% in [18]. Further, the growth was 49.2% in assay [19] and 86.8% in assay [20].
As for `CC1(O)COCCCCOc2c(CN)cccc2NC(=O)c2nc(cnc2N)-c2ccc(cc2)S(=O)(=O)C(C)(C)C1` (stereo not given), the growth in [1] is -66.7% (active); in assay [2] it was -1.9% (active); in [3], -25.5% (active); in assay [4], -61.9% (active); in [5], -5.59% (active); in assay [6] it was -40.5% (active). The growth in [7] was -52.8% (active); in [8], -58% (active); in assay [9], -47.9% (active); in assay [10], -73.4% (active); in assay [11] it was 0.195% (active); in assay [12], -86.6% (active). For the same compound, the growth in [13] was -76.3% (active); in [14] it was -76.2% (active); in assay [15] it was -66.6% (active); in assay [16] it was -90.3% (active); in [17], -93.4% (active); in [18] it was -66.4% (active). For the same compound, the figures for the growth in assay [19] and in assay [20] were -76.7% (active) and -82.7% (active), respectively.
Turning to `CCN(CC)CCCNc1ccnc2cc3ccccc3cc12`, the growth was 83.3% in [1]; 76% in assay [2]; -9.44% (active) in assay [3]; 45.5% in [4]; 55.6% in [5]; 51.8% in [6]. Further, the growth was 46.6% in [7]; 66.8% in assay [8]; 74.8% in assay [9]; 73.8% in assay [10]; 66.3% in assay [11]; 40.6% in [12]. The growth in [13] was 56.4%; in [14] it was 35.7%; in assay [15] it was 60.2%; in assay [16], -34% (active); in assay [17], 30.8%; in assay [18] it was 75.5%. Moreover, the growth in [19] is 81.9%; in [20], 43.2%.
With `COc1ccccc1C(=O)O/N=C(\N)Cc1cccc2ccccc12`, the growth in [1] is 80.9%; in assay [2], 97.6%; in [3] it was 94.6%; in [4], 70.7%; in assay [5], 91%; in assay [6], 85%. The growth was 70.1% in [7]; 106% in assay [8]; 67.8% in assay [9]; 99.1% in assay [10]; 75.7% in assay [11]; 23.6% in [12]. Further, the growth in assay [13] was 77.3%; in [14], 102%; in assay [15] it was 80.9%; in assay [16], 52.2%; in assay [17] it was 97.2%; in [18], 73.9%. Further, the growth in assay [19] is 86.3%; in assay [20] it was 75.7%.
As for `O=c1oc2ccc(I)cc2c(=O)n1-c1ccc(Cl)cc1F`, the growth in [1] was -9.99% (active); in assay [2], 5.32% (active); in assay [3], -3.85% (active); in assay [4], 3.56% (active); in [5] it was -6.61% (active); in [6], -17.1% (active). The growth is 6.01% (active) in [7]; 8.94% (active) in [8]; 52.1% in assay [9]; 19.5% in assay [10]; 4.68% (active) in assay [11]; -21.2% (active) in assay [12]. The growth in assay [13] is -12.6% (active); in [14], 4.98% (active); in [15], 12%; in assay [16] it was -48.1% (active); in assay [17], 7.99% (active); in assay [18], -15.1% (active). Moreover, the figures for the growth in assay [19] and in assay [20] were 9.12% (active) and 2.13% (active), respectively.
With `CCOC(=O)C(CC(=O)O)=C(C(=O)OCC)C(=O)OCC`, the growth in [1] is 105%; in assay [2], 114%; in assay [3] it was 104%; in assay [4], 107%; in assay [5], 89.5%; in [6] it was 114%. The growth was 101% in [7]; 115% in assay [8]; 121% in [9]; 109% in [10]; 106% in assay [11]; 121% in assay [12]. Moreover, the growth is 123% in assay [13]; 102% in assay [14]; 107% in [15]; 100% in assay [16]; 102% in [17]; 100% in [18]. Besides, the growth in [19] is 115%; in assay [20] it was 96.8%.
As for `COc1ccc(/C=C/C(=O)c2c(C)nc3ccccc3c2/C=C/c2ccccc2)c(OC)c1`, the growth in assay [1] is 73.4%; in [2], 89.3%; in [3] it was 108%; in assay [4], 80.3%; in assay [5], 66.8%; in assay [6], 70.5%. The growth was 78.5% in assay [7]; 94.1% in assay [8]; 94.7% in [9]; 90.4% in assay [10]; 69.6% in assay [11]; 106% in assay [12]. Besides, the growth is 68.9% in assay [13]; 89.6% in assay [14]; 80.7% in assay [15]; 90.9% in [16]; 100% in assay [17]; 104% in assay [18]. The figures for the growth in [19] and in assay [20] were 97.3% and 72.2%, respectively.
As for `Cc1cc2c(c(C)c1Cl)C(=O)/C(=C/c1ccco1)O2`, the growth in assay [1] was 87.9%; in [2], 99.2%; in assay [3] it was 96.7%; in [4], 94.7%; in [5] it was 129%; in [6] it was 85.3%. The growth in [7] is 103%; in assay [8] it was 105%; in assay [9] it was 113%; in assay [10] it was 103%; in assay [11] it was 98.5%; in assay [12] it was 102%. In addition, the growth is 82.3% in assay [13]; 124% in assay [14]; 109% in [15]; 109% in assay [16]; 101% in [17]; 97.4% in assay [18]. Moreover, the growth in assay [19] is 93.2%; in assay [20], 70.8%.
